Compound activity: PubChem, Broad Institute
U2OS ROS induce: inducers of reactive oxygen species in cancer cells | 46,000 compounds, 2% hits | ROS induction (% of piperlongumine), % at 10 µM | U2OS ROS induction, H2DCF-DA fluorescence | AID 624156; in the data active = ROS induction above about 79%, passing the limit was not always enough;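 also: 0% = DMSO vehicle median and 100% = reference compound median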
YB-1 expression: YB-1 expression inhibition. delta delta Cp (YB-1 minus CDIP) (test concentration not listed). 30,000 compounds, 0.37% hits. AID 434959. U2OS, qRT-PCR YB-1 vs CDIP delta delta Cp, 16 h; active compounds read high; zero = DMSO, each unit about twofold;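 active = delta delta Cp rounded down to an integer at or above 3, about 3 SD of DMSO wells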;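 also: higher means less YB-1 transcript or more CDIP transcript relative to DMSO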
* hit, by the source's call; · = no result given. Only some compounds are listed: those with a hit (about 2.1% of all), similar ones and a draw of the others.

SMILES	U2OS ROS induce	YB-1 expression
CC(C)[C@H]1C=C(C(=O)NCc2ccccc2)O[C@@H](OCc2ccc(CO)cc2)C1	17	7.6*
COC(=O)c1ccccc1NC(=O)Cc1ccc(Cl)cc1	-6	·
CC(=O)N(Cc1ccccc1)C1CCCc2c1[nH]c1ccc(C)cc21 (stereo unspecified)	1	·
COc1cc(-c2oc3cc(O)c(OC)c(O)c3c(=O)c2OC)ccc1O	10	-0.76
C[C@@H]1CN([C@H](C)CO)C(=O)Cc2cc(NC(=O)Cc3cn(C)c4ccccc34)ccc2O[C@H]1CN(C)S(=O)(=O)c1ccc(F)cc1	23	0.084
C[C@@H]1CN([C@@H](C)CO)C(=O)c2cc(NC(=O)C3CC3)ccc2O[C@@H]1CN(C)C(=O)Nc1ccc(C(F)(F)F)cc1	80*	0.34
O=C(Oc1ccc(N(Cc2cccs2)C2=NS(=O)(=O)c3ccccc32)cc1)c1ccccc1	57	-0.18
COC(CNC(=O)Cn1nc(-c2ccccc2)c2cc(Cl)ccc21)OC	-12	·
Cc1ccccc1NS(=O)(=O)c1ccc2[nH]cc(C(=O)N3CCc4ccccc43)c(=O)c2c1	-1	·
Clc1ccc(C2=NCCc3sccc32)cc1	-9	·
COc1ccc(NC(=O)Nc2ccc3c(c2)C(=O)N([C@H](C)CO)C[C@H](C)[C@H](CN(C)Cc2ccc(C(=O)O)cc2)OCCCC[C@@H](C)O3)cc1	33	0.32
C=C1C(C2(C)C=CC(=O)C(C)(C)C2CC(=O)OC)CC[C@@]2(C)[C@H](c3ccoc3)OC(=O)C3OC132 (stereo partly specified)	17	0.62
CN(C(=O)CSc1nc(N)c2c3c(sc2n1)CSC(C)(C)C3)c1ccccc1	122*	·
